Measurements taken from PubChem BioAssay (EPA / NIEHS).
Results filed as inconclusive are left out. Calls of active or inactive are those of the source. How the source made its calls, unless noted: active means hit-call score of the fitted dose curve at least 0.9, where 1 is the maximum; inactive means score below 0.9.

Legend:
[1] = biological target: human Thyroid Receptor alpha (THRa1), THRA (gene 7067) (UniProt P10827); experiment: ATG_THRa1_TRANS: Attagene TRANS-FACTORIAL HepG2 Assay for human Thyroid Receptor alpha (THRa1) (AID 2283014; active means hit-call score of the fitted dose curve at least 0.9, where 1 is the maximum)
human Thyroid Receptor alpha (THRa1), THRA (gene 7067), sequence (P10827 whole entry, looked up, the tested form may be a part): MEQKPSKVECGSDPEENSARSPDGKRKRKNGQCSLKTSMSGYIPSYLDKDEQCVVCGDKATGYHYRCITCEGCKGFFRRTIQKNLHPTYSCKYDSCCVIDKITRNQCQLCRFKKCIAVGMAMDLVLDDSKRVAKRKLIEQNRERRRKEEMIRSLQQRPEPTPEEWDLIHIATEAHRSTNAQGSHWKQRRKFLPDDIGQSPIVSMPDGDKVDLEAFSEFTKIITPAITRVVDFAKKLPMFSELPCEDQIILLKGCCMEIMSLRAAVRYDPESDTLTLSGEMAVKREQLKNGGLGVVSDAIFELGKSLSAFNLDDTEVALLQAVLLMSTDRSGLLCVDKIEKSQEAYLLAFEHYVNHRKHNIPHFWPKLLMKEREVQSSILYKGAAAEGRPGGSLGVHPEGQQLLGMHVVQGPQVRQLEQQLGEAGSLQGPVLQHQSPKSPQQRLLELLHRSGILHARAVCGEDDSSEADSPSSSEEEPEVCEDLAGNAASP
Outline: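 Transient HepG2 transfection, NR-Gal4 chimera driving GAL4-UAS reporters; 24 h compound exposure; total RNA, oligo(dT) RT, PCR, fluorescent primer extension, capillary electrophoresis. Upward direction vs DMSO control.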

[2] = read-out: E-selectin (Homo sapiens) (UniProt P16581); experiment: BSK_3C_Eselectin: BioMAP Diversity Plus: 3C Assay for Eselectin Biomarker Activity (AID 2283015); details: primary human endothelial cells (HUVEC); actives raise or lower the signal
Outline: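 HUVEC, 3C stimulation; compound exposure 24 h; E-selectin by ELISA; gain- or loss-of-signal fitted bidirectionally vs DMSO baseline.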

[3] = read-out: Interleukin-1 alpha (IL1a), IL1A (gene 3552); experiment: BSK_BE3C_IL1a: BioMAP Diversity Plus: BE3C Assay for Interleukin-1 alpha (IL1a) Biomarker Activity (AID 2283016); details: primary human bronchial epithelial cells; actives raise or lower the signal
Outline: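 Cultures of primary human bronchial epithelial cells receive test chemical. After 24 h, IL-1a is quantified by ELISA, while parallel wells are fixed in TCA and SRB-stained for total protein. Changes in either direction are fitted relative to DMSO.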

[4] = read-out: Monocyte Chemoattractant Protein-1 (MCP1), CCL2 (gene 6347); experiment: BSK_3C_MCP1: BioMAP Diversity Plus: 3C Assay for Monocyte Chemoattractant Protein-1 (MCP1) Biomarker Activity (AID 2283017); details: primary human endothelial cells (HUVEC); actives raise or lower the signal
Outline: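 HUVEC, 3C system; 24 h chemical exposure; MCP-1 by ELISA; bidirectional curve fit vs DMSO baseline.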

[5] = read-out: Human Leukocyte Antigen - DR isotype (HLADR), HLA-DRA (gene 3122); experiment: BSK_3C_HLADR: BioMAP Diversity Plus: 3C Assay for Human Leukocyte Antigen - DR isotype (HLADR) Biomarker Activity (AID 2283019); details: primary human endothelial cells (HUVEC); actives raise or lower the signal
Outline: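 HUVEC, 3C stimulation, 24 h post-dose; HLA-DR by ELISA; bidirectional curve fit vs DMSO baseline; gain or loss of signal scored.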

[6] = read-out: Interleukin-8 (IL8), CXCL8 (gene 3576); experiment: BSK_3C_IL8: BioMAP Diversity Plus: 3C Assay for Interleukin-8 (IL8) Biomarker Activity (AID 2283020); details: primary human endothelial cells (HUVEC); actives raise or lower the signal
Outline: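 Human vascular endothelial cells (umbilical vein) in the 3C system; IL-8 level detected by ELISA at 24 h post-dose, with DMSO as baseline.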

[7] = biological target: human Vitamin D Receptor (VDR), VDR (gene 7421) (UniProt P11473); experiment: ATG_VDR_TRANS: Attagene TRANS-FACTORIAL HepG2 Assay for human Vitamin D Receptor (VDR) (AID 2283022; active means hit-call score of the fitted dose curve at least 0.9, where 1 is the maximum)
human Vitamin D Receptor (VDR), VDR (gene 7421), sequence (P11473 whole entry, looked up, the tested form may be a part): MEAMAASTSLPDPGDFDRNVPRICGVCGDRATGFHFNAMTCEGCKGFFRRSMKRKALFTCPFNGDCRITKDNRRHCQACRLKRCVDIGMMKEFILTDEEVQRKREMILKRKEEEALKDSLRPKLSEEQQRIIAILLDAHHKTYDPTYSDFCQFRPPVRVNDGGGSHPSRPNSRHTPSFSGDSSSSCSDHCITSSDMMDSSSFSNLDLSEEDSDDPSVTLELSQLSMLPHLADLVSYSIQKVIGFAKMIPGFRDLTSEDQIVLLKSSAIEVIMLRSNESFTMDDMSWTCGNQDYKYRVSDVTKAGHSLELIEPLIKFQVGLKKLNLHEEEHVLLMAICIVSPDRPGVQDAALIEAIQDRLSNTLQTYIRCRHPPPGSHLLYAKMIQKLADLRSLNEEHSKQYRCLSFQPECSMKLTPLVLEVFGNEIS
Outline: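 RT-PCR/capillary electrophoresis read-out of reporter mRNA induction in transiently transfected HepG2; 24 h dosing; chimeric NR-Gal4 (TRANS format); gain-of-signal fit against DMSO baseline.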

[8] = read-out: Monocyte Chemoattractant Protein-1 (MCP1), CCL2 (gene 6347); experiment: BSK_4H_MCP1: BioMAP Diversity Plus: 4H Assay for Monocyte Chemoattractant Protein-1 (MCP1) Biomarker Activity (AID 2283018); details: primary human endothelial cells (HUVEC); actives raise or lower the signal
Outline: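 Readout: MCP-1 ELISA on compound-treated HUVEC, sampled 24 h post-dosing. Baseline and negative control DMSO; bidirectional fit. Overt toxicity checked alongside by sulforhodamine B protein staining at time of biomarker measurement.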

[9] = read-out: Monokine induced gamma interferon (MIG), CXCL9 (gene 4283); experiment: BSK_3C_MIG: BioMAP Diversity Plus: 3C Assay for Monokine induced gamma interferon (MIG) Biomarker Activity (AID 2283021); details: primary human endothelial cells (HUVEC); actives raise or lower the signal;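 on AC50: MIG protein level measured by immunoassay in the treated endothelial cultures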
Outline: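 After 24 h of treatment, human umbilical vein endothelial cultures (3C system) had their MIG biomarker level determined by ELISA, with DMSO serving as negative control.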

[10] = biological target: human Retinoid X Receptor beta (RXRb), RXRB (gene 6257) (UniProt P28702); experiment: ATG_RXRb_TRANS: Attagene TRANS-FACTORIAL HepG2 Assay for human Retinoid X Receptor beta (RXRb) (AID 2283013; active means hit-call score of the fitted dose curve at least 0.9, where 1 is the maximum)
human Retinoid X Receptor beta (RXRb), RXRB (gene 6257), sequence (P28702 whole entry, looked up): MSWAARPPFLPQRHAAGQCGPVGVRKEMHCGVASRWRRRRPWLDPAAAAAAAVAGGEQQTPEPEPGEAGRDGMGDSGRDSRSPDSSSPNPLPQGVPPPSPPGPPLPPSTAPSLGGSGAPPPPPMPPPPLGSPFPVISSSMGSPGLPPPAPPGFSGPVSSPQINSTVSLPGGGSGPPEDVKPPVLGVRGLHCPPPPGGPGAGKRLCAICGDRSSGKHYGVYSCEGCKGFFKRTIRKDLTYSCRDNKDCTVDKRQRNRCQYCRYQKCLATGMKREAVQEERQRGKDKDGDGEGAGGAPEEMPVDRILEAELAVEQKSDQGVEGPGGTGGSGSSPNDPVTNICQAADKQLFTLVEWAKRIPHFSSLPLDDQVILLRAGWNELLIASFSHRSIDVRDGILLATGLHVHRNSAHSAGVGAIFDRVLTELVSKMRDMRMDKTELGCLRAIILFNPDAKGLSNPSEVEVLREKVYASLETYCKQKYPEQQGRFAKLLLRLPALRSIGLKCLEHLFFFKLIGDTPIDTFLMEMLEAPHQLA
Outline: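 Multiplexed TRANS reporter assay in HepG2; 24 h dosing; reporter mRNA by RT-PCR/CE fluorescence; gain-of-signal relative to DMSO.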

Measured: AC50

E-selectin (Homo sapiens), sequence (P16581 whole entry, looked up): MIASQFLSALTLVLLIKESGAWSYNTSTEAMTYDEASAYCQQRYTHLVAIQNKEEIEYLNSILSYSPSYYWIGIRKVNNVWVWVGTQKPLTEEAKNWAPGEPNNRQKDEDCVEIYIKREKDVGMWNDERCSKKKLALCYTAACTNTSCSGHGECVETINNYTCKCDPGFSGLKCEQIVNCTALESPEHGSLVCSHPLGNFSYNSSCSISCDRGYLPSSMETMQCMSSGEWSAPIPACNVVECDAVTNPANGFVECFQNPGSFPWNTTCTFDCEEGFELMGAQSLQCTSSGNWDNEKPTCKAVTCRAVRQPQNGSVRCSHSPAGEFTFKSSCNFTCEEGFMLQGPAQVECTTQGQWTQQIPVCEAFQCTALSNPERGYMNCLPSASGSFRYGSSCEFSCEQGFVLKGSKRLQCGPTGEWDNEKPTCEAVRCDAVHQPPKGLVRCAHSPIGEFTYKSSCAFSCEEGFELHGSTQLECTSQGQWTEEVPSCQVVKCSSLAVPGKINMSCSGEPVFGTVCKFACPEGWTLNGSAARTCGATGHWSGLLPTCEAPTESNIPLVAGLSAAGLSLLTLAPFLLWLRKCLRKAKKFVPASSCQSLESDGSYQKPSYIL

CCCOC(=O)c1cc(O)c(O)c(O)c1
not listed: [8] | [9] | [10]
inactive: all other assays above

CCCCCCCCOc1ccc(C(=O)c2ccccc2)c(O)c1
active: [5] 24.7 µM
not listed: [10]
inactive: all other assays above

Cc1ncc(CO)c(CO)c1O
not listed: [1] | [8] | [9]
inactive: all other assays above

CCCCCCCCCCCCO
active: [2] 31 µM | [3] 19.8 µM | [4] 31 µM | [8] 31.9 µM | [6] 36 µM
inactive: [1]

CCCCOC(=O)c1ccc(O)cc1
not listed: [10]
inactive: all other assays above

Cc1cn([C@H]2C[C@H](N=[N+]=[N-])[C@@H](CO)O2)c(=O)[nH]c1=O
inactive: [2] | [3] | [4] | [5] | [6] | [7]

CCCCOC(=O)CC(CC(=O)OCCCC)(OC(C)=O)C(=O)OCCCC
not listed: [5] | [8] | [10]
inactive: all other assays above

CC(C)(C)c1csc(-c2cc3cc(OCc4ccccc4CC(=O)O)ccc3o2)n1
inactive: [2] | [7]
active: [3] 10 µM | [4] 21.6 µM | [8] 22.6 µM | [6] 18.4 µM | [9] 32 µM

CCN(CC)C(=O)c1cc(S(=O)(=O)Cc2ccccc2)c(N2CCC(c3ccccc3)CC2)cc1N(CC)CCN(C)C
active: [2] 27.2 µM | [3] 9.53 µM | [4] 10.4 µM | [6] 13.8 µM

O=C(O)c1ccccc1C(=O)OCc1ccccc1
inactive: [2] | [3] | [4] | [5] | [6]

COc1ccc2cc(S(=O)(=O)N[C@H](CC(=O)N[C@H](Cc3ccc(CN4[C@H](C)CCC[C@@H]4C)cc3)C(=O)N(C)C(C)C)c3ccc4c(c3)OCO4)ccc2c1
inactive: [2] | [3] | [7]
active: [4] 12.5 µM | [6] 16.3 µM

O=CCCCC=O
active: [2] 33.7 µM | [3] 33.2 µM
inactive: [4] | [8] | [6] | [9] | [7]

O=C(O)Cc1cc(I)c(Oc2ccc(O)c(I)c2)c(I)c1
active: [3] 25.5 µM
not listed: [1] | [5] | [10]
inactive: all other assays above

CCN(Cc1cccc(S(=O)(=O)O)c1)c1ccc(C(=C2C=CC(=[N+](CC)Cc3cccc(S(=O)(=O)O)c3)C=C2)c2ccccc2S(=O)(=O)[O-])cc1
inactive: [1] | [2] | [3] | [4] | [6] | [7]

O=C(O)Cn1c(=O)n(Cc2ccc(Br)cc2F)c(=O)c2ccc(Cl)cc21
not listed: [1] | [9] | [10]
inactive: all other assays above

Clc1ccccc1C(c1ccccc1)(c1ccccc1)n1ccnc1
inactive: [7]
active: [2] 30.8 µM | [3] 7.88 µM | [4] 15.9 µM | [8] 16.9 µM | [6] 27.2 µM | [9] 34.5 µM

C[C@]12CC[C@@H]3c4ccc(O)cc4CC[C@H]3[C@@H]1CCC2=O
inactive: [2] | [3] | [4] | [6]

CCN(Cc1cccnc1)C(=O)c1cccc(Cl)c1[C@]1(C)C(=O)N(Cc2ccc(OC)cc2OC)c2ccc(Cl)cc21
inactive: [3] | [8] | [9] | [7]
active: [2] 6.76 µM | [4] 6.68 µM | [6] 5.8 µM

O=c1c(-c2ccc(O)cc2)coc2cc(O)cc(O)c12
inactive: [1] | [2] | [7]
active: [4] 25.3 µM

O=c1ccc2ccccc2o1
not listed: [1] | [7] | [10]
inactive: all other assays above

CCO[Si](CCCNC(N)=O)(OCC)OCC
inactive: [2] | [3] | [4] | [6] | [7]
